The entries come from a sample that favours hits as a whole.
Pf Dd2 inh: qHTS Primary assay for Inhibitors of Plasmodium falciparum Dd2 growth in vitro | P. falciparum Dd2 growth, SYBR Green, 72 h | Potency, µM (top dose mostly 28.9 µM), without a hit: at the top dose activity, negative = inhibition, hits mostly inhibitors | AID 1347417, 2020 | 120,000 compounds, 4.3% hits; active = well fitted inhibition curve with a large enough effect;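 also: plate controls were DMSO vehicle for no effect and reference drug for full effect; nearly all actives have a fitted effect of over 65% in size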
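Readout: SYBR Green fluorescence, 485 nm excitation, 535 nm emission, after ~16 h lysis at 37C. Before that, Dd2-infected red cells (2.5% hematocrit) grew 72 h with compound, 29 uM top final concentration.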
Starred values were filed as active, the others as inactive; i = inactive; [ ] = another dose, or the depositor's remark. Potency is read from the fitted curve at half-maximal effect.

SMILES	Pf Dd2 inh
COc1ccccc1CCN1CCC(CN(C)Cc2n[nH]c(C)n2)CC1	14%
Fc1ccc2nc([C@H]3CCN(Cc4cccs4)C3)[nH]c2c1	11µM*
Cc1ccc(C(=O)N2CCC(n3cc(-c4nc(-c5ccccc5)no4)nn3)CC2)c(C)c1	i
N#Cc1ccc(CN2CCn3c(nnc3-c3ccncc3)C2)cc1	1%
CCCNC(=O)c1nnn2cc(C)[nH]c(=O)c12	61%
CC(=O)c1cc(CC(=O)N[C@@H]2COCC[C@@H]2OCc2ccccc2)cs1	8%
Cc1ccccc1[C@H]1C[C@@H](O)[C@@H](O)[C@@H]1NS(=O)(=O)c1ccc(C#N)cc1	-13%[44.1 µM]
COc1ccc(CN2CCOC[C@H](Oc3cccc(C)n3)C2)cc1	i
CCc1ccc(C(=O)c2cn(CC(=O)Nc3ccc(Cl)cc3)c3cc4c(cc3c2=O)OCO4)cc1	-28%
CCc1nn(-c2ccc(F)cc2)c(Oc2ccccc2)c1CCC(=O)N(C)C(C)C	-6%
COc1ccc(C(=O)/C=C/c2cn(CC(O)CN3CCc4ccccc43)c3ccccc23)cc1OC (stereo not given)	8.9µM*
O=C1CC(c2ccccc2)N(Cc2ccc3[nH]ccc3c2)CCCCCN1 (stereo not given)	7.9µM*
Cc1ccc(-c2cn3c(n2)CO[C@@H](CNCc2ccc(S(C)(=O)=O)cc2)C3)cc1	i
COC(=O)c1cc(N2CCC(C(C)N3CCN(C)CC3)CC2)ncn1 (stereo not given)	-2%
NCC(=O)N1Cc2ccccc2CC2(CCN(CC3CCNC3)C2)C1 (stereo not given)	15%
Cn1cnc(S(=O)(=O)NCC2Cn3cccc3CN2Cc2ccccc2)c1 (stereo not given)	-16%
Cc1ccc(S(=O)(=O)N2CCN(C3CCN(Cc4cccnc4)C3=O)CC2)cc1C (stereo not given)	i
Cc1cc(C)n(Cc2ccc(C(=O)N3C[C@@H](Oc4cccnc4)C[C@H]3C(N)=O)o2)n1	-21%
COc1ccc(C2=NOC3(CCN(C(=O)c4ccc(C(F)(F)F)cc4)C3)C2)cc1 (stereo not given)	i
CCCc1nnc(C[C@@H]2C[C@@H](C(C)C)[C@H](CN3CCN(C(C)=O)CC3)C=C2C)o1	11µM*
CC1CCN(CCNC(=O)c2ccc(Cn3c(SCc4ccccc4)nc4cccnc43)cc2)CC1	10µM*
CN(C)C(=O)N1CCCC(c2nc(-c3ccccc3)no2)CCNC(=O)CC1 (stereo not given)	7%
COc1ccccc1NC(=O)c1cc2c(C)nn(-c3ccccc3)c2s1	-27%
CN(C)C[C@@H]1CN(c2ccccn2)C[C@H]1NC(=O)c1ccoc1	-7%
CC(C)c1nc2c(c(-c3ccc(O)cc3)n1)CN(C(=O)C1CCCC1)CC2	i
SMILES	Pf Dd2 inh
COc1ccc(NC(=O)Cn2cc(S(=O)(=O)c3ccc(C)cc3)c(=O)c3ccccc32)cc1OC	-15%
COCCNc1ccc(-c2noc([C@@H]3CCCN3Cc3cc(OC)c(OC)c(OC)c3)n2)cn1	8.9µM*
CCc1nc(CN2CCCC(CO)(CC3CC3)C2)cs1 (stereo not given)	13µM*
COC(=O)c1ccc2c(c1)sc(=NC(=O)c1ccc(S(=O)(=O)N3CCCCC3)cc1)n2C	2%
Oc1cc(-c2cccc(Cl)c2)cc2c1OCCN(c1cc(C3CC3)ncn1)C2	i
Cc1ccccc1CNC[C@H]1O[C@@H]2C[C@@H](CC(=O)N3CCOCC3)O[C@@H]2[C@@H]1O	-10%[44.1 µM]
O=C(NC1CCCCC1)NC1CCc2nnc(C3CC3)n2CC1 (stereo not given)	66%
CC(=O)N1CCCN(S(=O)(=O)c2ccccc2)CCC(=O)NCC1	-12%
CSCC(=O)N[C@H]1CN(Cc2cn(CCO)nc2C)C[C@@H]1C1CC1	1%
CSCC(=O)N1CC[C@H](NC(=O)Nc2ccc(F)cc2F)[C@H]1C(=O)N[C@@H](Cc1cccs1)C(N)=O	12%
CC(C)c1nnc(C2CN(C(=O)c3cccn3C)CC23CCOCC3)o1 (stereo not given)	50%
O=C(NCCc1nc2ccccc2[nH]1)C1CCN(C(=O)N2CC3CC(C2)[C@H]2CCCC(=O)N2C3)CC1 (stereo not given in full)	i
O=C1CC(c2ccccc2)N(Cc2ccc3c(c2)CCO3)CCCCCCN1 (stereo not given)	13µM*
CNC(=O)[C@@H]1CN(C(=O)c2cc3ccccc3[nH]2)C[C@H]1COC	-10%
CCc1nnc([C@@H]2CC(F)(F)CN2C(=O)Cn2cccn2)o1	28%
Cc1ccc(C(=O)N2CCCCCCNC(=O)[C@@H]3C[C@@H](C(=O)N4CCc5ccccc5C4)C[C@@H]32)s1	7.9µM*
O=C(Nc1ccc2c(c1)OCCO2)N1[C@H]2CC[C@@H]1c1cncnc1C2	-3%
COc1cccn(CC(=O)N(C)CCn2nc(C)cc2C)c1=O	0%
O=C1C[C@H]2CC[C@@H](CN1CC(=O)N(Cc1c(F)cccc1Cl)C1CC1)N2	4%
Cc1cccc(-c2ncc3c(n2)OCCN(c2cccc(C(F)(F)F)c2)C3=O)c1	-11%[44.1 µM]
COc1cccc(Nc2cc3[nH]ccc3c(C(=O)NCc3c(C)cc(C)[nH]c3=O)n2)c1	11µM*
COCC(=O)N[C@H]1C[C@@H](CO)N(Cc2ccc(C)s2)C1	5%
CCCCn1cc(S(=O)(=O)c2ccc(OC)cc2)c(=O)c2cc(F)c(N3CCCC3)cc21	-12%
CC(C)c1cc(CN(C)C(=O)CN2C(=O)OC[C@@H]2c2ccccc2)no1	-15%
CCCC1c2nccn2CCCN1C(=O)c1cccn1C (stereo not given)	29%
SMILES	Pf Dd2 inh
COCCOC1CCN(C(=O)COc2ccc(C)cc2)CC1	19%
O=C(C1CCC1)N1CCC2(CC1)CC(N(Cc1ccc(F)cc1)C1CC1)CCO2 (stereo not given)	i
COc1ccc2cc1Nc1ccc(cc1)C[C@H](NCc1cccc(C(=O)O)c1)C(=O)N(C)[C@H](C(=O)Nc1ccccc1OCc1ccccc1)C2	2µM*
CCC[C@H]1CN(Cc2ccccc2C#N)C[C@@H]1NS(C)(=O)=O	-6%
COc1ccc(-c2ccnc3nc(C(C)C)nn23)cc1	-22%
O=C(c1cc(-c2ccccc2)n[nH]1)N1CCc2c(nc(-c3ccc(F)cc3)[nH]c2=O)C1	-18%
CCC(=O)Nc1ccc2nnc(-c3ccc(C(=O)Nc4ccc5c(c4)OCCO5)cc3)n2c1	0.28µM*
COc1ncccc1-c1nc(N2CCOCC2)cc2c1CN(CC(F)(F)F)C2=O	77%[44.1 µM]
COCCCNc1ncnc2onc(-c3ccc(F)cc3)c12	123%
O=C(C1CC1)N1CCc2cc(Br)cc(S(=O)(=O)N3CCN(c4ccccc4)CC3)c21	21%
CN(C(=O)CSc1nc2ccc(NC(=O)c3cccc(F)c3)cc2s1)c1ccccc1	-15%
CCC1=NS(=O)(=O)c2cc(NC(=O)C3CC3)ccc2N1CCOC	-16%
c1cc(-c2nc3c(c(NCc4cn5c(n4)SCC5)n2)CCNCC3)ccn1	-3%
COCC(=O)N1CC[C@@H](CC(=O)O)[C@@H](CC2=NCCc3ccc(C)cc32)C1	1%[44.1 µM]
N#Cc1cccc(C(=O)N2CCN(C(=O)c3nnn4c3COC(c3ccccc3)C4)CC2)c1 (stereo not given)	i
CCS(=O)(=O)N1CCCC(Cc2ncc(C)n2C(C)C)C1 (stereo not given)	i

Screening data from PubChem BioAssay.
